# Screening results: PubChem, National Center for Advancing Translational Sciences (NCATS)
# BAZ2B inh – BAZ2B (human) inhibition. Q9UIF8. AlphaScreen BAZ2B-H3K14Ac peptide displacement. Potency, µM (top dose mostly 114 µM), for the others: at the highest dose activity change, negative = inhibition, usual class: inhibitors. actives 4.4% (n = 360,000); further: on the % scale 0 is the no-effect control and ±100 the full control effect; nearly all actives have a fitted effect of over 60% in size
#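 Protein-peptide AlphaScreen: BAZ2B 50 nM, b-H3K14Ac 50 nM, 1x PBS pH 7.4 + 0.01% Tween-20. Preincubation 30 min RT; cpd 30 min RT (top 110 uM); beads 20 min RT, light-protected.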
# Sfp PPTase inh – Sfp phosphopantetheinyl transferase inhibition; Q9F4F7; Biochemical Sfp PPTase activity, qHTS; Potency, µM, inactives show largest response in the series, negative = inhibition, actives largely listed as inhibitors; actives 3.5% (n = 310,000); AID 1490;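 further: the enzyme is Sfp with the accession as filed and its product quenches rhodamine fluorescence; 0% = enzyme reaction without inhibitor and -100% = no enzyme wells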
#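 Sfp 15 nM + cpd, 15 min RT; start w/ rhodamine-CoA 5 uM, BHQ-2-YbbR 12.5 uM (final); 50 mM Hepes pH 7.6, 10 mM MgCl2, 0.01% NP-40, 0.01% BSA; read 525/598 nm at 0 and 30 min.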
# G9a block – inhibitors of human histone lysine methyltransferase G9a; Q96KQ7; G9a H3K9 monomethylation, AlphaScreen, 2 h; Potency, µM (titrated, usually from 102 µM), inactives show at the highest dose activity, negative = inhibition, usual class: inhibitors; actives 8.8% (n = 350,000); AID 504332; further: on the % scale 0 is the no-effect control and ±100 the full control effect; nearly all actives have a fitted effect of over 75% in size
#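 AlphaScreen detection with an anti-monomethyl H3K9 antibody quantified product after a 2 h room-temperature reaction containing 500 nM biotinylated H3K9 peptide, 20 µM SAM and 20 nM enzyme, which had been preincubated 15 min with compound.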
# L3MBTL1 block – L3MBTL1 (human) inhibition | actives 0.66% (n = 230,000) | Potency, µM (highest dose often 57.1 µM), inactives show top-dose activity, negative = inhibition, actives largely listed as inhibitors | AID 485360 | Q9Y468 | AlphaScreen L3MBTL1–H3K9me1 peptide binding; further: on the % scale 0 is the no-effect control and ±100 the full control effect; nearly all actives have a fitted effect of over 60% in size
#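 L3MBTL1 (50 nM) pre-complexed 30 min with biotinylated H3(1-15)K9me1 peptide (75 nM), then compounds added for 30 min at room temperature; AlphaScreen streptavidin donor/nickel chelate acceptor beads (10 ug/mL final) read after 30 min dark incubation.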
# HP1b chromo inh – blocks HP1-beta chromodomain binding to methylated histone tails | P83916 | AlphaScreen HP1-beta / biotin-H3K9me3 peptide binding | Potency, µM (doses to about 114 µM), for inactives: at the highest dose activity change, negative = inhibition, usual class: inhibitors | actives 0.56% (n = 390,000) | AID 540317; further: nearly all actives have a fitted effect of over 70% in size
#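 AlphaScreen: HP1-beta (50 nM) preformed 30 min with biotin-H3(1-18)K9me3 peptide (50 nM) in PBS pH 7.4, 0.01% Tween-20. Compound added for 30 min at RT, then streptavidin donor/nickel chelate acceptor beads (10 ug/mL) for 30 min.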
# JMJD2A Tudor inh – inhibitors of human JMJD2A Tudor domain; O75164; Potency, µM (highest dose often 114 µM), for the others: top-dose activity change, negative = inhibition, most hits filed as inhibitors; AID 504339; actives 4.4% (n = 390,000); AlphaScreen JMJD2A-Tudor / H3K4me3 peptide binding; further: on the % scale 0 is the no-effect control and ±100 the full control effect; nearly all actives have a fitted effect of over 50% in size
# Target sequence (O75164 whole entry, looked up, the tested form may be a part): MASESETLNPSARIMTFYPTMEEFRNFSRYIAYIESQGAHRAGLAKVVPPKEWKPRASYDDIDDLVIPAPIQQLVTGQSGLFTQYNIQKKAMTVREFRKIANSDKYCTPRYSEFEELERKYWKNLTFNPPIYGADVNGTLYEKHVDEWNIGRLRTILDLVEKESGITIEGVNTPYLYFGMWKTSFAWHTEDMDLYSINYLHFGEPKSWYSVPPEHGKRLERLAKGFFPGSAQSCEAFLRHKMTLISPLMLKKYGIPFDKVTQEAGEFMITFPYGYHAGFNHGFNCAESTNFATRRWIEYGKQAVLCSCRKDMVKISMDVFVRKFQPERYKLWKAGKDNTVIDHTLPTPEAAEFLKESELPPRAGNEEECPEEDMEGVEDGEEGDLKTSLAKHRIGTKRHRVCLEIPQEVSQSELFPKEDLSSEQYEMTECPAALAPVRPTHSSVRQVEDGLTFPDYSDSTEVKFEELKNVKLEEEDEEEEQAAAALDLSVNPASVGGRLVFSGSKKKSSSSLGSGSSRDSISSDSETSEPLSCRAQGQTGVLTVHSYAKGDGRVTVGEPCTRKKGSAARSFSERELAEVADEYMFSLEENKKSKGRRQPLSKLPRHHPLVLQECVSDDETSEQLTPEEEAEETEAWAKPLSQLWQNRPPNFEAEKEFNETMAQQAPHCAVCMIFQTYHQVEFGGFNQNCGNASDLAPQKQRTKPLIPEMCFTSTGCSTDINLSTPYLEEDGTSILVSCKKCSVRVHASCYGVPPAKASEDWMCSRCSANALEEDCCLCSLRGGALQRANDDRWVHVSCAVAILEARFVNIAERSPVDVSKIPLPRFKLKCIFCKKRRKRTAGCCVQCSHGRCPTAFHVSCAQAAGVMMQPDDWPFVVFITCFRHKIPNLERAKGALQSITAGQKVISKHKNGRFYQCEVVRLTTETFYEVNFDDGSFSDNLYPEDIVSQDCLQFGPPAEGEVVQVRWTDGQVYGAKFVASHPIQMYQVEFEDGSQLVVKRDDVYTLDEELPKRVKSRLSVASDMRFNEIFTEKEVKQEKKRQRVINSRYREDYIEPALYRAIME
# * marks the source's active call; other numbers are inactive results; ? = inconclusive; . = no result shown; [ ] = remark or other dose. The list is not random: actives were taken first. Their share in the collection is about 12%. The call rests on the fitted dose curve; in most records, active means well fitted curve in the direction sought with a large enough effect; inconclusive means small, poorly fitted or top-dose-only effect, or another doubt; inactive means no such curve, though single readings can be large; an effect the other way counts as inactive or inconclusive. Potency means the concentration at half of the fitted maximal effect.
SMILES,BAZ2B inh,Sfp PPTase inh,G9a block,L3MBTL1 block,HP1b chromo inh,JMJD2A Tudor inh
Cc1ccnc2c1ccc1cccnc12,2.8µM*,.,13µM*,3.5µM*,43%,5.6µM*
COc1ccc(Cl)c2sc(N(CCN(C)C)C(=O)CCS(=O)(=O)c3ccc(C)cc3)nc12,-9%,.,10µM*,0%,2%,-25%
CCc1ccc(CNC(=O)CCS(=O)(=O)Cc2ccc(C)cc2)cc1,-1%,-2%,.,.,19%,2%
CCN(CC)S(=O)(=O)c1ccc2c(c1)N(CC(=O)Nc1ccc(C)cc1C)C(=O)C1CCCN21 (stereo not given),-15%,.,14µM*,.,50%,-16%
COc1cc2[nH]c(=S)nc(NCCc3ccc(C)cc3)c2cc1OC,-11%,10%,5%,0%,13%,?
Cn1c(=O)c2ccccc2n2c(=S)[nH]nc12,-9%,50µM*,6.3µM*,.,79µM*,3.2µM*
CCCNC(=O)Nc1nc2ccccc2s1,0%,10%,8%[12.7 µM],.,51%,-19%
O=C(Nc1ccc(CN2CCOCC2)cc1)c1ccc(-c2cc(Cl)ccc2Cl)o1,-36%,3%,-13%[59 µM],.,11%,-11%
Cc1ccc(/C=N/n2c(C3CCCCC3)n[nH]c2=S)s1,-3%,5%,8.9µM*,-4%,4%,-12%
CCCC(C(=O)Nc1cccc(S(=O)(=O)N2CCCC2)c1)c1ccccc1 (stereo not given),4%,.,16µM*,-6%,26%,4%
O=C(CCCn1c(=O)[nH]c2ccccc2c1=O)NCc1ccccc1Cl,-13%,.,11%[59 µM],.,-8%,-17%
COc1ccc(N2CCN(S(=O)(=O)CCNC(=O)COc3ccccc3C)CC2)cc1,?,.,45µM*,3%,8%,-33%
COc1ccc([N+](=O)[O-])cc1NC(=O)CC(c1ccccc1)c1ccccc1,6%,3%,4%[59 µM],1%,25%,-11%
CCc1nnc(NC(=O)CSc2nc3ccc(OC)cc3[nH]2)s1,-23%,14%,2%,0%,16%[57 µM],-6%
CCn1cc(C(=O)NCCC(=O)OC)c(=O)c2cc3c(cc21)OCO3,5%,3%,9%,.,5%,0%
CCCC(=O)Nc1ccc2nc(SCC(=O)Nc3nccs3)sc2c1,?,-13%,?,6%,-10%,79µM*
CC(=O)c1cccc(NC(=O)c2cccc(NC(=O)c3ccco3)c2)c1,79µM*,17%,45µM*,9%,55%,-15%
O=C(Oc1coc(CSc2ncccn2)cc1=O)c1ccc(Br)o1,-13%,-12%,-7%[59 µM],-7%,47%,-5%
CCOC(=O)c1[nH]c(Cc2[nH]c(C(=O)OCC)c(C)c2CCC(=O)OC)c(CCC(=O)OC)c1C,?,56µM*,40µM*,-10%,-26%,40µM*
COc1ccc(CNCCc2ccc([N+](=O)[O-])cc2)c(OC)c1OC,50µM*,11%,-13%[0.501 µM],-4%[2.29 µM],2%,79µM*
CCOc1ccc(C(=O)Nc2ccc(-c3cc4ccccc4oc3=O)cc2)cc1Br,6%,.,12%[59 µM],.,20%,-8%
COc1ccc(-c2nnn(CC(=O)N3CCN(c4ccc(F)cc4)CC3)n2)cc1,-21%,3%,27%,.,7%,-2%[11.4 µM]
COCCCNC(=O)CN(c1ccc(OC)cc1)S(=O)(=O)c1ccc(NC(C)=O)cc1,-21%,8%,35%[12.7 µM],-2%,22%,-23%
Cc1cc(C)c2[nH]c(C(=O)Nc3ccc(F)cc3Br)cc2c1,-9%,-15%,50µM*,.,3%,-19%
Nc1nnn(CC(=O)N/N=C/c2ccc(Cl)cc2Cl)n1,1%,6%,3%,8%,37%,-22%
SMILES,BAZ2B inh,Sfp PPTase inh,G9a block,L3MBTL1 block,HP1b chromo inh,JMJD2A Tudor inh
CCS(=O)(=O)C1=NN2C(=N)/C(=C\c3ccc(OC(=O)c4ccco4)c(Br)c3)C(=O)N=C2S1,50µM*,-7%,-17%[59 µM],.,.,.
Cc1ccc2c(CC(=O)OCc3csc(C)n3)coc2c1,41%,12%,1%[59 µM],14%,28%,18%
O=C(Nc1nnc(-c2ccncc2)o1)c1ccc2ccccc2c1,79µM*,18%,6%,.,38%,-22%
Cc1ccc(NC(=S)NCCc2c[nH]c3ccccc23)c(C)c1,35µM*,7%,?,-27%,-9%,?
CCOC(=O)C1=NNC(C(=O)c2ccccc2)C1c1ccc(C)cc1 (stereo not given),-21%,10%,-3%,-2%,20%,-20%
CCOc1cccc(C(=O)Nc2nnc(-c3ccco3)s2)c1,?,-10%,56µM*,-36%,53%,-16%
COc1ccc(N2C(=O)CSC23C(=O)N(CC(=O)Nc2ccccc2F)c2ccccc23)cc1 (stereo not given),5%[57.1 µM],.,-30%[59 µM],.,22%,-25%
O=C(Nc1ccccc1)c1cc2c(-c3ccccc3)nn(-c3ccccc3)c2s1,-3%,.,8%[59 µM],.,43%,-9%
Cc1ccc(CNc2nc(-c3cccnc3)nc3ccccc23)cc1,-15%,89µM*,-45%,.,32%,-21%
COc1ccc(NC(C)=O)cc1NC(C)C(=O)Nc1ccccc1F (stereo not given),-2%,-14%,?,-14%,14%,-19%
O=C(Nc1ccccc1N1CCCCC1)c1cc(S(=O)(=O)N2CCOCC2)ccc1F,9%,.,-4%,-9%,8%,-18%
CCOc1ccccc1OCC(=O)Nc1ccc(N2CCCCC2)cc1,-38%,14%,?,-23%,16%,?
CC(NC(=O)CCCC1=NS(=O)(=O)c2ccccc2N1)c1ccccc1 (stereo not given),2%,.,4%[59 µM],.,28%,-11%
Cc1cccc(N2C(=O)C(Cl)=C(N3CCOCC3)C2=O)c1,2%,3.5µM*,?,3%,56%,-13%
Cc1c(O)nc(SCC(=O)Nc2cccc(C(F)(F)F)c2)n(-c2ccccc2)c1=O,-30%,-12%,45µM*,.,-3%,-23%
CN(CC(=O)Nc1ccc(Cl)cc1)C(=O)c1cc(-c2cccs2)nn1-c1ccccc1,2%,.,-4%[59 µM],-12%,20%,-10%
COc1ccc(N(CC(=O)NCCc2ccccc2)S(=O)(=O)c2ccc(OC)c(OC)c2)cc1,4%,.,-7%[59 µM],.,20%,-18%
COc1ccc(CN2C(=O)c3cccnc3C2O)cc1 (stereo not given),40µM*,8%,?,.,-23%,?
O=C1Nc2cc(Cl)cnc2N2CCCC12 (stereo not given),-2%,50µM*,8.9µM*,-10%,13%,-35%
CC1CCCN(CCOCCSc2ccccc2)C1 (stereo not given),-34%,-13%,10µM*,12%,?,2.5µM*
